# Compound activity deposited in PubChem BioAssay by NMMLSC.
# RPL19A-GFP yeast: modulators of TOR pathway RPL19A-GFP in S. cerevisiae. AID 2025. percent response vs DMSO, % at 10 µM. S. cerevisiae RPL19A-GFP strain, flow cytometry, 3 h; hits give low values. 330,000 compounds, 0.3% hits;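 active = percent response vs DMSO below 50%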;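 note: median channel GFP fluorescence of the barcoded RPL19A-GFP strain; lower means less RPL19A-GFP as with rapamycin TOR inhibition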
# AGP1 TOR yeast: yeast TOR pathway AGP1-GFP modulation; GFP response vs DMSO, % at 10 µM; 320,000 compounds, 0.02% hits; AID 2066; S. cerevisiae AGP1-GFP multiplex flow cytometry, 3 h; GFP as percent of DMSO wells;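 active = GFP response relative to DMSO above a set limit, near screen average plus 3 SD, cut at about 150% in these data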;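 note: median GFP channel fluorescence of the gated AGP1 strain per well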
# CIT2-GFP yeast: alters CIT2-GFP fluorescence in TOR pathway yeast screen; S. cerevisiae CIT2-GFP strain, flow cytometry, 3 h; 100 means same as DMSO wells; GFP response vs DMSO, % at 10 µM; 320,000 compounds, 0.065% hits;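 active = GFP response relative to DMSO above a set limit, near the screen mean plus 3 SD, cut at about 150% in these data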;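 note: ratio of well median GFP fluorescence to mean of DMSO wells on the plate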
# MEP2 TOR yeast: yeast TOR pathway MEP2-GFP modulation; S. cerevisiae MEP2-GFP strain, flow cytometry GFP, 3 h; 100% = DMSO control level; 330,000 compounds, 0.51% hits; GFP response vs DMSO, % at 10 µM;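 active = GFP response versus DMSO above a set limit, roughly screen mean plus 3 SD, cut at about 180% in these data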;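 note: median GFP fluorescence of the barcode-gated MEP2-GFP cells per well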
# LAP4-GFP MLPCN: yeast TOR pathway LAP4-GFP modulation | S. cerevisiae LAP4-GFP multiplex, flow cytometry GFP, 3 h; median GFP as percent of DMSO wells | 320,000 compounds, 0.34% hits | GFP response vs DMSO, % at 10 µM;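 active = GFP response vs DMSO above a set limit, about the screen mean plus 3 SD, cut at about 150% in these data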
# LAP4 cherry2: yeast LAP4-GFP modulation, second cherry pick. S. cerevisiae LAP4-GFP strain, flow cytometry GFP, 3 h. GFP response vs DMSO, % at 10 µM. 590 compounds, 20% hits. shares compounds with LAP4-GFP MLPCN;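 active = GFP signal as percent of the solvent control above about 150%, meaning raised reporter expression, limit read from the data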
# MEP2 cherry2: reconfirmed MEP2-GFP TOR pathway modulator in yeast; shares compounds with LAP4-GFP MLPCN; S. cerevisiae MEP2-GFP strain, flow cytometry GFP, 3 h; GFP response vs DMSO, % at 10 µM; 590 compounds, 10% hits; AID 2622;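 active = GFP signal above 150% of the solvent control wells, that is a rise of more than half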;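 note: median channel GFP fluorescence of all gated yeast cells per well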
# RPL19A-GFP pick2: reconfirmed modulator of RPL19A-GFP TOR reporter in yeast | shares compounds with LAP4-GFP MLPCN | S. cerevisiae RPL19A-GFP strain, flow cytometry GFP, 3 h; hits give low values; 100% means same as DMSO wells | GFP response vs DMSO, % at 10 µM | 590 compounds, 3% hits;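 active = under 65% GFP response relative to DMSO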;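 note: median GFP channel fluorescence per well over the all cells gate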
# CIT2 GFP CP2: reconfirmed modulator of CIT2-GFP TOR reporter in yeast; 590 compounds, 8% hits; S. cerevisiae CIT2-GFP strain, flow cytometry GFP, 3 h; DMSO control wells read 100%; shares compounds with LAP4-GFP MLPCN; GFP response vs DMSO, % at 10 µM;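 active = GFP response vs DMSO above about 150%, limit read from the data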;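 note: median green fluorescence per well over all gated yeast cells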
# AGP1-GFP pick2: reconfirmed modulator of AGP1-GFP TOR reporter in yeast | shares compounds with LAP4-GFP MLPCN | AID 2643 | S. cerevisiae AGP1-GFP strain, flow cytometry GFP, 3 h | 590 tested, under 10 active | percent response vs DMSO, % at 10 µM;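 active = over 150 percent of DMSO response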;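 note: median GFP channel fluorescence over all cells without mother daughter split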
# s288c autofluor: counter-screen for compound autofluorescence in yeast s288c cells. 610 tested, under 10 active. fluorescence change (kMESF span) at 33 µM. shares compounds with LAP4-GFP MLPCN. S. cerevisiae s288c, 520 nm autofluorescence, flow cytometry, 3 h; hits give high values; zero means same as solvent-only cells;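 active = fluorescence span over the dose series, or activity score, above about 33, limit read from the data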
# TORC1 bypass: stops wildtype yeast growth while TORC1 bypass cells still grow | S. cerevisiae BY4741 spot growth rating, 48-72 h; hits give low values | AID 504456 | 120 tested, under 10 active | growth rating (0-3) at 30 µM | shares compounds with LAP4-GFP MLPCN;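 active = growth rating at most 1 for wild type yeast while the TORC1 bypass strain still grows fully, rated 3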
# A number is an active result; i = inactive; ? = inconclusive; nt = no result given; [ ] = dose if it differs, or a comment. Hits are enriched below; roughly 0.92% of the tested compounds scored in any of these assays.
SMILES,RPL19A-GFP yeast,AGP1 TOR yeast,CIT2-GFP yeast,MEP2 TOR yeast,LAP4-GFP MLPCN,LAP4 cherry2,MEP2 cherry2,RPL19A-GFP pick2,CIT2 GFP CP2,AGP1-GFP pick2,others
N#C/C(=C\c1ccc(F)c(Cl)c1)S(=O)(=O)c1ccccn1,i,i,i,i,i,nt,nt,nt,nt,nt,
Cc1cc(C)n(CC(=O)NNC(=O)COc2ccc(Br)cc2F)n1,i,i,i,i,i,nt,nt,nt,nt,nt,
O=C1/C(=C/C=C/c2ccccc2)Oc2c1ccc(O)c2CN1CCN(CCO)CC1,i,i,i,i,i,nt,nt,nt,nt,nt,
CCC(O)CNC(=O)CCc1nnc(C2(c3ccc(Cl)cc3)CCC2)o1 (stereo unspecified),i,i,i,i,i,nt,nt,nt,nt,nt,
COc1ccc(NC(=O)CCOc2cc(C)ccc2C)cc1S(=O)(=O)N1CCCCC1,i,i,i,i,i,nt,nt,nt,nt,nt,
COc1ccc(/C=C2\N=C(C)OC2=O)cc1[N+](=O)[O-],i,i,i,i,161,i,i,i,i,i,
CCOc1cc2c(C#N)c(N(CC)CC)nc(N)c2c(N)n1,i,i,i,i,153,i,i,i,i,i,
CCOc1ccccc1N(CC(=O)Nc1cccnc1)S(=O)(=O)c1ccc(C)cc1,i,i,i,i,i,nt,nt,nt,nt,nt,
CC(C)C(=O)NC(c1cccs1)c1cc([N+](=O)[O-])c2cccnc2c1O (stereo unspecified),i,i,i,i,153,nt,nt,nt,nt,nt,s288c autofluor=i
Cc1ccc(N=C2NC(=O)CS2)cc1C,i,i,i,i,i,nt,nt,nt,nt,nt,
Cc1ccc(C(=O)Sc2cccccc2=O)cc1,i,i,i,i,243.6,nt,nt,nt,nt,nt,s288c autofluor=i
COCCn1c(SCC(=O)Nc2ccc(S(=O)(=O)N(C)C)cc2)nc2ccccc21,i,i,i,i,i,nt,nt,nt,nt,nt,
O=C(Nc1ccc([N+](=O)[O-])cc1)c1ccccc1F,i,i,i,i,i,nt,nt,nt,nt,nt,
CC(NC(=O)c1ccccc1F)C12CC3CC(CC(C3)C1)C2 (stereo unspecified),i,i,i,i,158.0,i,i,i,i,i,
CCC(C)(C(=O)NC1CCCCC1)N(C(=O)Cc1cccs1)c1ccccc1 (stereo unspecified),i,i,i,i,i,nt,nt,nt,nt,nt,
Cc1onc(-c2ccccc2)c1C(=O)NNC(=S)NC(=O)c1ccc(Cl)cc1Cl,i,i,i,i,i,nt,nt,nt,nt,nt,
CC(=O)c1cccc(NC(=O)COc2ccccc2)c1,i,i,i,i,i,nt,nt,nt,nt,nt,
CC(=O)c1sc2nc(-c3cccs3)ccc2c1N,i,i,i,i,175,i,i,i,i,i,
CCOC(=O)c1c(-c2ccccc2)oc2ccc(O)c(CN(C)C)c12,i,i,i,i,i,nt,nt,nt,nt,nt,
Cn1c(Cl)cnc1C1CC(=O)c2cc(Cl)ccc2O1 (stereo unspecified),i,i,i,i,209.9,i,i,i,i,i,
O=C(NCc1ccccc1)N1CCC(CO)(CCc2ccccc2)CC1,i,i,i,i,i,nt,nt,nt,nt,nt,
COc1cc(C(=O)NCc2nnc(SCC(=O)Nc3nccs3)o2)cc(OC)c1OC,i,i,i,i,i,i,i,i,i,i,
O=C(N/N=C/c1ccc(Br)s1)c1ccco1,i,i,i,i,i,nt,nt,nt,nt,nt,
Cc1cc(C(=O)Nc2ccc3c(c2)OCO3)no1,i,i,156.7,i,i,i,i,i,i,i,
CC(C)NC(=O)Cn1c(=O)cnc2ccccc21,i,i,i,i,i,nt,nt,nt,nt,nt,
SMILES,RPL19A-GFP yeast,AGP1 TOR yeast,CIT2-GFP yeast,MEP2 TOR yeast,LAP4-GFP MLPCN,LAP4 cherry2,MEP2 cherry2,RPL19A-GFP pick2,CIT2 GFP CP2,AGP1-GFP pick2,others
Cc1cccc(NC(=O)C(C)C(=O)c2ccccc2)c1 (stereo unspecified),i,i,i,i,i,i,i,i,i,i,
O=C1N(c2ccccc2C(F)(F)F)O[C@@]1(c1ccccc1)C1CCCCC1,i,i,i,i,i,i,i,i,i,i,s288c autofluor=i
Cc1ccc2nc(-c3ccc(NC(=S)NC4CC(C)(C)NC(C)(C)C4)cc3)sc2c1,i,i,i,i,i,i,i,i,i,i,
Cc1ccccc1OCCOC(=O)c1ccc(S(=O)(=O)N2CCCC2)cc1,i,i,158.2,i,i,i,i,i,i,i,s288c autofluor=i
O=c1[nH]c(-c2ccccn2)nc(C(F)(F)F)c1Br,i,i,i,i,242.2,nt,nt,nt,nt,nt,s288c autofluor=i
CC(C)(C)c1ccc(-c2cnco2)cc1,i,?,i,?,i,i,i,i,i,i,
CCOc1ccc(C(Nc2cccnc2)c2cc(Cl)c3cccnc3c2O)cc1 (stereo unspecified),i,i,i,i,224,nt,nt,nt,nt,nt,s288c autofluor=i
Cc1cc(C)nc(NC(=S)NC(=O)c2ccccc2F)n1,i,i,i,i,i,nt,nt,nt,nt,nt,
CC(NC(=O)c1ccco1)c1ccc(-n2ccnc2)cc1 (stereo unspecified),i,i,i,i,i,nt,nt,nt,nt,nt,
Cc1cc(/C=C2/SC(=S)N(c3cccc(Cl)c3)C2=O)c(C)n1-c1cccnc1,i,i,i,i,154.3,nt,nt,nt,nt,nt,s288c autofluor=i
CC1=CC(=O)C(C(C)C)=C/C1=N/OS(=O)(=O)c1ccccc1,i,i,i,i,216,nt,nt,nt,nt,nt,s288c autofluor=i
O=C(O)CC(=O)Nc1cc(Cl)ccc1O,i,i,i,i,i,i,i,i,i,i,
O=[N+]([O-])c1cc(CN2CCN(c3cccc(C(F)(F)F)c3)CC2)c2cccnc2c1O,i,nt,i,i,213.6,nt,nt,nt,nt,nt,s288c autofluor=i
COc1cc(C=C2C(=O)c3ccccc3C2=O)cc(OC)c1,i,i,i,i,i,i,i,i,i,i,s288c autofluor=i
CSc1ccc(/C=C/C(=O)OCC(=O)c2ccc[nH]2)cc1,i,i,i,i,i,nt,nt,nt,nt,nt,
